Assay results: PubChem BioAssay (EPA / NIEHS)
The source made the active and inactive calls. How the source made its calls: active means hit-call score of the fitted dose curve at least 0.9, where 1 is the maximum; inactive means score below 0.9.

What was measured:
[1] = target: Nuclear respiratory factor 1 (Homo sapiens) (UniProt Q16656); experiment: ATG_NRF1_CIS: Attagene CIS-FACTORIAL HepG2 Assay for human Nuclear Respiratory Factor 1 (NRF1) Orphan Gene (AID 2282987); conditions: HepG2 NRF1 cis-element reporter, Attagene multiplex; actives raise or lower the signal
How it was run: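 Endogenous NRF1-driven reporter transcription in transfected HepG2 cells after 24 h treatment. Readout: RT-PCR products, 6-FAM labelled and resolved by capillary electrophoresis; changes fitted both directions relative to DMSO.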

[2] = ATG_NFI_CIS: Attagene CIS-FACTORIAL HepG2 Assay for human Nuclear Factor I (NFI) (AID 2282989); conditions: HepG2 cis-regulatory reporter, NFI response element transcription; actives raise or lower the signal
How it was run: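 Endogenous TF activity in HepG2 cells transiently transfected with cis-element-driven multiplexed reporter units, read 24 h after dosing. Reporter mRNA quantified by RT-PCR, 6-FAM labelling, HpaI digestion and capillary electrophoresis; bidirectional fit versus DMSO.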

[3] = target: Myc proto-oncogene protein (Homo sapiens) (UniProt P01106); experiment: ATG_Myc_CIS: Attagene CIS-FACTORIAL HepG2 Assay for human Myelocytomatosis (Myc) Proto-Oncogene Transcription Factor (AID 2282990); conditions: HepG2, Attagene cis-reporter transcription factor activity; actives raise or lower the signal
How it was run: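 Cells of the HepG2 human liver line bear multiple cis-driven reporter transcription units. Reporter mRNA after 24 h exposure is reverse-transcribed, amplified, labelled and resolved by capillary electrophoresis, with gain- or loss-of-signal fitting relative to DMSO.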

[4] = ATG_Oct_MLP_CIS: Attagene CIS-FACTORIAL HepG2 Assay for human Octamer-Binding Transcription Factor (Oct) (AID 2282993); conditions: HepG2 Attagene cis-factorial Oct reporter, mRNA; actives raise or lower the signal
How it was run: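 HepG2 cells transiently transfected with cis-element-driven reporter transcription units (endogenous TF activity); 24 h compound exposure. Reporter mRNA quantified by RT-PCR, 6-FAM labelling, HpaI digestion and capillary electrophoresis; bidirectional fit versus DMSO baseline.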

[5] = ATG_NRF2_ARE_CIS: Attagene CIS-FACTORIAL HepG2 Assay for human Nuclear Factor Erythroid 2 Related Factor 2 (NFR2) response to Antioxidant Response Elements (ARE) (AID 2282992); conditions: HepG2 Attagene ARE/NRF2 reporter, transcription factor activity; actives raise or lower the signal;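 on AC50: reporter mRNA level measured by RT-PCR and capillary electrophoresis fluorescence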
How it was run: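 Endogenous transcription factor activity in human liver HepG2 cells is tracked via a cis-element-driven reporter within a multiplexed set. mRNA induction is read by RT-PCR and capillary electrophoresis after 24 h, with DMSO as baseline.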

[6] = target: Cellular tumor antigen p53 (Homo sapiens) (UniProt P04637); experiment: ATG_p53_CIS: Attagene CIS-FACTORIAL HepG2 Assay for human p53 Transcription Factor (AID 2282994); conditions: HepG2 p53 cis-element reporter, Attagene mRNA; actives raise or lower the signal
How it was run: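 Steps: transfect HepG2 with multiplexed cis reporter constructs; dose chemicals 24 h; extract RNA, reverse-transcribe, PCR-amplify reporter sequences; FAM-label, HpaI-digest, resolve fragments by CE. Activity fitted both directions relative to DMSO.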

[7] = BSK_3C_TissueFactor: BioMAP Diversity Plus: 3C Assay for Tissue Factor Biomarker Activity (AID 2282997); conditions: BioMAP 3C HUVEC, tissue factor biomarker readout; actives raise or lower the signal
How it was run: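 Tissue Factor measured by ELISA, 24 h after treatment of primary HUVEC in the BioMAP 3C setting.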

[8] = BSK_3C_uPAR: BioMAP Diversity Plus: 3C Assay for Urokinase-type plasminogen activator receptor (uPAR) Biomarker Activity (AID 2282998); conditions: BioMAP 3C HUVEC, uPAR biomarker ELISA; actives raise or lower the signal
How it was run: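 Primary human umbilical vein endothelial cells, 3C system; surface uPAR measured by ELISA 24 h after dosing. Cytotoxicity via SRB total protein in parallel cultures; bidirectional fit against DMSO.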

[9] = BSK_3C_VCAM1: BioMAP Diversity Plus: 3C Assay for Vascular cell adhesion molecule 1 (VCAM1) Biomarker Activity (AID 2282999); conditions: BioMAP 3C HUVEC, VCAM1 ELISA, cytokine-stimulated; actives raise or lower the signal
How it was run: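 Activity fitted in both directions relative to DMSO, with ELISA measurement of the surface marker on primary HUVEC (3C) at 24 h post-treatment; parallel SRB staining (0.1% SRB, TCA-fixed, 560 nm) flagged overt cytotoxicity.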

[10] = ATG_NF_kB_CIS: Attagene CIS-FACTORIAL HepG2 Assay for human Nuclear Factor Kappa B (NF-kB) (AID 2282991); conditions: HepG2 Attagene cis-factorial NF-kB reporter mRNA; actives raise or lower the signal
How it was run: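 Readout is reporter transcript level, gain or loss versus DMSO, measured 24 h post-dose via RT-PCR, fluorescent labelling and capillary electrophoresis. Human HepG2 liver cells carried transiently transfected CIS reporter constructs reflecting endogenous factors.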

Measured: AC50

Myc proto-oncogene protein (Homo sapiens), sequence (P01106 whole entry, looked up): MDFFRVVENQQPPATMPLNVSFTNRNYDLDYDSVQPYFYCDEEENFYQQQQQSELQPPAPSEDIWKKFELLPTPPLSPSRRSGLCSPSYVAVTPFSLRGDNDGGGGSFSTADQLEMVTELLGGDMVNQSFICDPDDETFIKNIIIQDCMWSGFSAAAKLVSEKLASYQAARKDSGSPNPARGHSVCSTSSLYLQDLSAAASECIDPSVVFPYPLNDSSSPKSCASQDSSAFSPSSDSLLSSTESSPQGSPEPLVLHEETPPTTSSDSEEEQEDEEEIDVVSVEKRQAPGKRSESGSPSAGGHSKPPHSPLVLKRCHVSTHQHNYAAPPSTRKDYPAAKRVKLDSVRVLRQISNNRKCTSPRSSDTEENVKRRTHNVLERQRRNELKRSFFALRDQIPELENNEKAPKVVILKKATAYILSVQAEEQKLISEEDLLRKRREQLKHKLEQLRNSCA
Cellular tumor antigen p53 (Homo sapiens), sequence (P04637 whole entry, looked up, the tested form may be a part): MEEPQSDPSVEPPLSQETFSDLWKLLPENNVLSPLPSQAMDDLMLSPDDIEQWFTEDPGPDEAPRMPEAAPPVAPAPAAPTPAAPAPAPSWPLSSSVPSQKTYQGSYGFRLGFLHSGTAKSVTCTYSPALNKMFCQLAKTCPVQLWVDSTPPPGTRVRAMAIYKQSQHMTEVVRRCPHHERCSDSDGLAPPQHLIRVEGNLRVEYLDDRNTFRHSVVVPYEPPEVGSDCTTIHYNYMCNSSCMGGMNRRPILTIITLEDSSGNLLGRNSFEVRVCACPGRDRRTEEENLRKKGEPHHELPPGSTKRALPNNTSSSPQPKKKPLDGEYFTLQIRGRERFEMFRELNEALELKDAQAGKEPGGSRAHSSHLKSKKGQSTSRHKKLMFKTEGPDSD
Nuclear respiratory factor 1 (Homo sapiens), sequence (Q16656 whole entry, looked up): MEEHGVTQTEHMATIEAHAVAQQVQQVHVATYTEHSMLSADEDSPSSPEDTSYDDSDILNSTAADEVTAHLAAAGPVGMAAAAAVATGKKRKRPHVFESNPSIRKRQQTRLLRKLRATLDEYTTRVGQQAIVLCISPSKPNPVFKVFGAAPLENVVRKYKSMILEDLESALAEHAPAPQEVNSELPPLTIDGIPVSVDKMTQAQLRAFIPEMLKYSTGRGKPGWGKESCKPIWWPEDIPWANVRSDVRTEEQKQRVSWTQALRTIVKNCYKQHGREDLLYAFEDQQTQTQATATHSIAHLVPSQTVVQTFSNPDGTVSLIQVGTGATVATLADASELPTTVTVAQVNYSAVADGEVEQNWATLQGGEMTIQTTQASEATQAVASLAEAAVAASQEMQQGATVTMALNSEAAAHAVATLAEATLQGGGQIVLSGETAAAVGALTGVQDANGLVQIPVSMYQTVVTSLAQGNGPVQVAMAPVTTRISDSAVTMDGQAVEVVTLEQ

O=C(OCCc1ccccc1)c1ccccc1
inactive: [1] | [2] | [3] | [4]

Cc1ccc([N+](=O)[O-])cc1N
not listed: [10]
inactive: all other assays above

O=C(O)c1cc(O)c2ccccc2c1O
active: [3] 43.6 µM | [5] 7.34 µM
inactive: [1] | [2] | [4] | [6]

C=CC(=O)NCOCCCC
not listed: [5] | [6] | [10]
inactive: all other assays above

Oc1ccc(-c2ccccc2)c(Cl)c1
inactive: [3] | [10]
active: [2] 33.4 µM | [5] 22.7 µM | [4] 52.3 µM

O=C1c2ccccc2C(=O)c2cc(S(=O)(=O)O)ccc21
inactive: [1] | [3] | [10] | [4]
active: [5] 100 µM

CCCCC(CC)COS(=O)(=O)O (centres undefined)
inactive: [1] | [3] | [10] | [5] | [4]

Nc1cccc(N)n1
inactive: [1] | [2] | [3] | [4] | [7] | [9]

CC(=O)OCc1ccccc1
inactive: [1] | [3] | [10] | [5] | [4]

CCCCOC(=O)C(C)CC (centres undefined)
inactive: [1] | [3] | [5] | [4] | [6]

C=C(C)C(=O)OCC(O)COc1ccc(C(C)(C)c2ccc(OCC(O)COC(=O)C(=C)C)cc2)cc1 (centres undefined)
inactive: [3] | [10] | [6]
active: [1] 130 µM | [5] 26.5 µM | [4] 17.8 µM

CCNc1nc(NC(C)(C)C)nc(OC)n1
not listed: [2] | [8]
inactive: all other assays above

COC(Cc1ccccc1)OC
inactive: [1] | [3] | [5] | [4]

CCCCCCCCC(CO)CCCCCC (centres undefined)
active: [1] 117 µM | [3] 179 µM
inactive: [2] | [4] | [7] | [9]

[Cl][Eu]([Cl])[Cl]
inactive: [1] | [3] | [10] | [4] | [6]

CC(=O)CCC1=C(C)CCCC1(C)C
active: [5] 49.1 µM
inactive: [1] | [3] | [10] | [4]

CCCCCCCCCCCCCc1ccccc1
inactive: [1] | [3] | [5] | [4] | [6]

CC(C)(C)C1CCC(=O)CC1
inactive: [1] | [3] | [10] | [5] | [6]
active: [4] 145 µM

CCOC(=O)c1ccccc1C
inactive: [2] | [3] | [10] | [5] | [4]

CCCCOCCOC(=O)COc1ccc(Cl)cc1Cl
inactive: [1] | [3] | [10] | [5] | [4] | [6]

CC(c1cc(C(C)(C)C)cc(C(C)(C)C)c1O)c1cc(C(C)(C)C)cc(C(C)(C)C)c1O
active: [7] 0.464 µM
not listed: [2] | [6] | [8]
inactive: all other assays above

Cc1ccc(S(=O)(=O)N=C=O)cc1
inactive: [1] | [3] | [10] | [5] | [4] | [6]

Oc1ccc(/C=C/c2cc(O)cc(O)c2)cc1
active: [1] 179 µM | [10] 100 µM | [5] 24.6 µM
not listed: [2] | [8]
inactive: all other assays above

C1CCSC1
inactive: [1] | [3] | [4] | [6]

O=C(Cl)c1ccc(C(=O)Cl)cc1
inactive: [1] | [3] | [5] | [4] | [6]

N#CC1(N)CCCCC1
inactive: [1] | [3] | [5] | [4]

Nc1nc(N)nc(-c2ccccc2)n1
not listed: [2] | [6] | [8]
inactive: all other assays above

CC(=O)OCCc1ccccc1
inactive: [1] | [3] | [5] | [4] | [6]

O=C(C=Cc1ccccc1)OCCc1ccccc1
inactive: [1] | [3] | [10] | [4] | [6]
active: [5] 20.4 µM

CC(C)(C)N
inactive: [1] | [3] | [10] | [4] | [6]

Cn1ccnc1
inactive: [1] | [3] | [10] | [5] | [4] | [6]

CC(C)C(=O)OCCc1ccccc1
inactive: [1] | [3] | [10] | [4] | [7] | [9]

C=CCCCCCCCCO
inactive: [1] | [3] | [5] | [4] | [6]

CC(C)(CO)C(O)C(=O)NCCCO (centres undefined)
inactive: [1] | [3] | [5] | [4]

CCCCOCC(C)O (centres undefined)
inactive: [1] | [3] | [10] | [5] | [4] | [6]

CC1CCC(=O)C1=O (centres undefined)
inactive: [1] | [3] | [5] | [4]

CCC1(C)C(=O)N(Cl)C(=O)N1Cl (centres undefined)
active: [5] 27.1 µM | [4] 27.4 µM
not listed: [2]
inactive: all other assays above

Cc1cc(C)n(CO)n1
inactive: [1] | [3] | [10] | [5] | [4] | [6]

CC(Cl)COP(=O)(OCC(C)Cl)OCC(C)Cl (centres undefined)
not listed: [2] | [5]
inactive: all other assays above

CCCCCC[C@@H](O)C/C=C\CCCCCCCC(=O)OCC(O)CO (some centres undefined)
inactive: [10] | [4]
active: [1] 179 µM | [3] 162 µM | [5] 87.9 µM | [6] 181 µM

CC(C)c1ccc(O)c(C(C)C)c1
inactive: [2] | [3] | [10] | [4] | [6]
active: [5] 24.6 µM

CCCC/C=C/C=C\C=O
active: [5] 41.3 µM | [6] 165 µM
inactive: [2] | [3] | [4]

O=C(O)C1CCC(C(=O)O)CC1 (centres undefined)
inactive: [2] | [3] | [5] | [4] | [6]

O=C(O[C@@H]1Cc2c(O)cc(O)cc2O[C@@H]1c1cc(O)c(O)c(O)c1)c1cc(O)c(O)c(O)c1
inactive: [2] | [3] | [10] | [5] | [4] | [6]

C=CCNCC=C
inactive: [3] | [4]

CC(C)=CCl
inactive: [2] | [3] | [10] | [5] | [4] | [6]

CCC(=O)C1CC(C(C)C)CC=C1C (centres undefined)
inactive: [2] | [3] | [10] | [4]
active: [5] 40.1 µM

CC(=O)OC/C=C(/C)CCC=C(C)C
inactive: [2] | [3] | [5] | [4]

CCN(CC)c1cccc(C)c1
inactive: [2] | [3] | [5] | [4] | [6]

Clc1cc(Cl)c(Cl)c(Cl)c1Cl
active: [7] 3.97 µM
not listed: [1] | [5] | [10]
inactive: all other assays above

CCCCC1C(=O)N(c2ccccc2)N(c2ccccc2)C1=O
inactive: [3] | [10] | [4] | [7] | [9]

COc1ccc(C(=O)c2ccccc2)c(O)c1
active: [10] 168 µM | [5] 100 µM
not listed: [1] | [2]
inactive: all other assays above

CCCCNS(=O)(=O)c1ccc(C)cc1
inactive: [2] | [3] | [4] | [6]

CC/C=C\CCOC(=O)c1ccccc1O
active: [5] 100 µM | [6] 138 µM | [7] 25.4 µM | [9] 30.1 µM
inactive: [3] | [4]

C=CCCCCCCCCC=O
inactive: [3] | [5] | [4] | [7] | [9]

CCCCNC(=S)NCCCC
inactive: [3] | [10] | [5] | [4] | [6]

COc1cc(O)c(C(=O)c2ccccc2)cc1S(=O)(=O)O
inactive: [2] | [3] | [10] | [4]

CN1CCN(C)CC1
inactive: [2] | [3] | [10] | [5] | [4] | [6]
